Source: the supplement of paper PMC9135407
Counter-ions that a name gives are not always drawn.

tested on: primary human hepatic stellate cells (donor 1); experiment: PSMB2 reference mRNA level vs DMSO (fold); higher = more PSMB2 expression; details: 48 h
Description: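 Secondary qRT-PCR screen in primary human HSCs (donor 1), 384-well plates, with compounds dispensed in quadruplicate and incubated for 48 h. Cells-to-CT lysates were used for multiplexed TaqMan qPCR of ACTA2 or COL1A1 with PSMB2 as reference. Fold changes versus DMSO come from a linear model (Ct_gene ~ Ct_PSMB2 + plate + chemical). A hit is defined as COL1A1 and ACTA2 FC <0.5 (FDR <0.05) with PSMB2 between 0.2 and 2.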

SMILES | PSMB2 reference mRNA level
CCN(CC)CC#CCOC(=O)C(O)(c1ccccc1)C1CCCCC1 (stereo not given) [Oxybutynin chloride] (16.9333 µM) | 1.08
Cn1cc(C2=C(c3ccc(Cl)cc3Cl)C(=O)NC2=O)c2ccccc21 (33.3333 µM) | 0.517
CSc1ccc2c(c1)C(N1CCN(C)CC1)Cc1ccccc1S2 (stereo not given) [Methiothepin maleate] (33.3333 µM) | 0.000808
CNCCCC12CCC(c3ccccc31)c1ccccc12 [Maprotiline hydrochloride] (33.3333 µM) | 1.89
O=C(c1ccc(/C=C/c2n[nH]c3ccccc23)cc1)N1CCNCC1 (33.3333 µM) | 0.0479
COc1cc2ncn(-c3cc(OCc4ccccc4C(F)(F)F)c(C(N)=O)s3)c2cc1OC (33.3333 µM) | 1.6
CCc1cc2c(cc1CC)CC(NC[C@H](O)c1ccc(O)c3[nH]c(=O)ccc13)C2 [Indacaterol Maleate] (33.3333 µM) | 0.728
Cc1cccc(Nc2nc(-c3ccncc3)cs2)c1 (11.1 µM) | 1.45
CCCSc1ccc2[nH]c(NC(=O)OC)nc2c1 [Albendazole] (33.3333 µM) | 1.65
C[C@]12CC[C@H](O)CC1=CC[C@@H]1[C@@H]2CC[C@]2(C)C(n3cnc4ccccc43)=CC[C@@H]12 [Galeterone] (33.3333 µM) | 0.0945
